# Where two headings read alike, the source gives them in different places. Screen size: about 13,000 compounds; about 3,200 (25%) showed an effect of 50% or more. This is one part of the list.
# Tested on: P. falciparum stage V gametocytes
# Parameters: BacTiter-Glo ATP luminescence viability of purified stage V gametocytes in 384-well plates, per cent inhibition versus DMSO
# Settings: 48 h, 5 µM, inhibitor
SMILES,% Inhibition [%],% Inhibition (% Inhibition) [%]
CCCC(=O)Nc1ccc(OCCCN(Cc2ccccc2OC(F)(F)F)c2ccc(C#N)c(C(F)(F)F)c2)cc1 [TCMDC-135667],14.29,–
CN(c1ccc(NC(=O)Nc2cc(C(F)(F)F)ccc2F)cc1)c1ccnc(NCCN2CCCC2)n1 [TCMDC-141635],83.6,–
CC(CN1CCN(C)CC1)C(=O)Nc1ccc(-c2cccc(-c3nc4ccc(F)cc4[nH]3)c2)cc1 (stereo not drawn) [TCMDC-137143],97.96,–
C/C=C1\CN2CC[C@H]1C[C@H]2[C@H](O)c1ccnc2ccc(OC)cc12 [TCMDC-138275],–,1.908
Cc1cc(N[C@@H](Cc2ccccc2)C(=O)NCc2cccc(F)c2)nc(Nc2ccccc2)n1 [TCMDC-134857],-8.236,–
CC1CCN(Cc2ccc(NC(=O)c3cc4ccc5cccnc5c4[nH]3)cc2)CC1 [TCMDC-125282],-44.42,–
Nc1ccc(-c2cnc3[nH]cc(-c4ccc(C(=O)O)cc4)c3c2)cn1 [TCMDC-136383],1.916,–
CN(C)S(=O)(=O)c1ccc(C(=O)N(c2nc(-c3ccccc3)cs2)C2CCCCC2)cc1 [TCMDC-123561],-34.43,–
CC(C)(C)c1ccc(CNC(=O)c2ccc(-c3nc4ccc(Cl)cc4[nH]3)cc2)cc1 [TCMDC-140442],5.243,–
O=C(NC(NC(=S)Nc1ccc([N+](=O)[O-])cc1)C(Cl)(Cl)Cl)c1cccc(Cl)c1 (stereo not drawn) [TCMDC-124130],-46.64,–
CCOC(=O)c1c(CSc2ccccc2)oc2cc(CN(C)C)c(O)c(Cl)c12 [TCMDC-124095],-76.05,–
Cc1ccc(-c2cncc(-c3cc(NC4CCN(Cc5ccccc5)CC4)nc(-c4ccccc4)n3)c2)cc1 [TCMDC-125588],17.17,–
N#Cc1cccc(Nc2nccc(Nc3ccc(Oc4ccccc4)cc3)n2)c1 [TCMDC-138558],-36.77,–
CC(C)CCN(Cc1cncn1Cc1cccc(C(F)(F)F)c1)C(=O)c1ccccc1C#N [TCMDC-132457],14.87,–
CC(C)(C)c1ccc(CNC(=O)c2cc(CNC3CCC(N)CC3)ccc2O)cc1 (stereo not drawn) [TCMDC-140776],87.73,–
COc1ccc2nccc([C@@H](O)CN3CCC(NC(=O)c4cc5c(F)cc(F)cc5[nH]4)CC3)c2c1 [TCMDC-140781],-8.295,–
O=C(CSc1nc(-c2ccccc2Cl)ns1)Nc1ccc2c(c1)OCO2 [TCMDC-124546],53.36,–
CC(=O)Nc1ccc(C#Cc2ccc(-c3c(C)[nH]c(C)c(Cl)c3=O)cc2)cc1 [TCMDC-135653],34.03,–
O=C(Nc1cccc(-c2cccc(-c3nc4ccccc4[nH]3)c2)c1)Nc1ccc(F)c(F)c1F [TCMDC-133226],-1.107,–
O=C(NCC1CC1)C1Cc2c([nH]c3ccc(Br)cc23)C2(CCN(CCc3ccccc3)CC2)N1 (stereo not drawn) [TCMDC-141180],-28.21,–
CN(C)CC1CCCN1Cc1ccccc1-c1cnn(C)c(=O)c1Oc1cccc(C#N)c1 (stereo not drawn) [TCMDC-135097],-59.69,–
COc1ccc2ncc(Cl)c(NCC3(O)CCC(NCc4ccc5c(n4)NC(=O)CS5)CC3)c2n1 (stereo not drawn) [TCMDC-134671],11.29,–
Cc1cccc(-c2nc(Nc3ccncc3)c3cc(N(C)C)ccc3n2)n1 [TCMDC-135308],101.1,–
COc1ccc2nccc(N3CCC(NCc4ccc5c(n4)NC(=O)CS5)CC3)c2n1 [TCMDC-134652],3.663,–

SMILES,% Inhibition [%],% Inhibition (% Inhibition) [%]
CC(C)C1=NCc2ccc([N+](=O)[O-])cc2C(=O)N1 [TCMDC-131785],-3.925,–
O=[N+]([O-])c1cccc(CNCC2CCN(Cc3ccc(-c4ccccc4)cc3)CC2)c1 [TCMDC-141208],17.3,–
Cc1cccc2c(N=NC(=S)N(C)C)c(O)[nH]c12 [TCMDC-137626],-58.93,–
CCOc1cc(C(=O)NCCCN2CCN(c3cccc(Cl)c3)CC2)ccc1-c1nc2cc(Cl)c(F)cc2[nH]1 [TCMDC-140097],-13.16,–
O=C(Cn1c(CCc2cccc(F)c2F)cc(=O)c2cccnc21)N(CCCn1ccnc1)Cc1ccc(-c2ccc(C(F)(F)F)cc2)cc1 [TCMDC-141469],1.607,–
C=Cc1c(C2CCN(CCCCNC(=O)c3ccc(-c4ccc(C#N)cc4)cc3)CC2)ccc2c1CCCC2 [TCMDC-135273],38.74,–
COC(=O)c1ccc(CC(C)NCC(O)c2ccc(C(O)CNC(C)Cc3ccc(C(=O)OC)cc3)cc2)cc1 (stereo not drawn) [TCMDC-131545],100.9,–
COc1ccc(C2CCN(CCCCNC(=O)c3ccc(NC(=O)c4ccc(Cl)cc4)cc3)C2)c(OC)c1 (stereo not drawn) [TCMDC-138281],10.37,–
CS(=O)(=O)N1CC2(CCN(CCC(NC(=O)Nc3ccccc3)c3ccc(Cl)c(Cl)c3)CC2)c2ccccc21 (stereo not drawn) [TCMDC-141766],12.26,–
Cc1ccc(S(=O)(=O)NC2=NC(C)(C)N(OCc3ccc(Cl)c(Cl)c3)C(N)=N2)cc1 [TCMDC-131711],22.12,–
Cc1ccc(S(=O)(=O)Nc2ccc(Nc3nccc(Nc4cccc5[nH]ncc45)n3)cc2)cc1 [TCMDC-136297],-19.92,–
Nc1nc(N)c2c(ccc3c2ccn3Cc2cccc(F)c2)n1 [TCMDC-137810],101.3,–
O=C(NC1CC1)c1cnc(N2CCC(OCc3ccccc3)CC2)c(Cl)c1 [TCMDC-134610],14.6,–
Cc1cccc2[nH]c(-c3ccc(-c4cccc(CN5CCCC5CN)c4)cc3)nc12 (stereo not drawn) [TCMDC-132993],21.61,–
COc1cccc([C@@H](CC(=O)Nc2cc(C(F)(F)F)ccc2OC)Nc2ccc(C#N)c3ccccc23)c1 [TCMDC-132309],11.85,–
Cc1cc2ccc(CNCCc3ccccc3Br)cc2nc1N [TCMDC-138094],34.17,–
c1ccc2cc3c(Nc4ccc(N5CCCCC5)cc4)ccnc3cc2c1 [TCMDC-123505],-37.48,–
COc1ccc(-c2cccc(NC(=O)c3ccc(C#N)cc3)c2)cc1CN1CCN(C)CC1 [TCMDC-132612],-15.47,–
O=C(N/C=N/c1cc([N+](=O)[O-])c(-c2ccncc2)n1-c1ccccc1)c1cccc(O)c1 [TCMDC-125648],-19.59,–
N#Cc1ccc2c(c1)CN(CCC1CCC(NC(=O)c3cc4cnccc4[nH]3)CC1)CC2 (stereo not drawn) [TCMDC-139174],-27.42,–
Cc1cccc(C)c1CNc1ccnc2cc(Br)ccc12 [TCMDC-132168],-25.57,–
CCN(CC)Cc1cc(Nc2c3ccc(Cl)cc3nc3cccc(OC)c23)ccc1O [TCMDC-139222],106.6,–
Cc1cc(NC(=O)NCCN2CCC(NS(=O)(=O)c3ccccc3F)CC2)c2ccccc2n1 [TCMDC-136137],1.757,–
COc1cc(C)nc2ccc(NC(=O)Nc3ccc4nc(C)cc(OC)c4c3)cc12 [TCMDC-139138],8.428,–

SMILES,% Inhibition [%],% Inhibition (% Inhibition) [%]
COc1cc(NC(=O)c2c(-c3c(Cl)cccc3Cl)noc2C)c(OC)cc1Cl [TCMDC-125477],-41.77,–
O=C(Nc1ccc(-c2oc(C(=O)NCCc3cccc(Cl)c3)cc2-c2ccncc2)cc1)Nc1cccc(Cl)c1 [TCMDC-135809],-31.28,–
COc1ccc(Br)cc1/C=C/C(=O)Nc1ccc(C2CCCN(C)C2)cc1 (stereo not drawn) [TCMDC-133712],9.818,–
Cn1cccc1CCNCc1ccc(-c2cccc(-c3nc4cc(F)ccc4[nH]3)c2)cc1.O=C(O)C(F)(F)F [TCMDC-132684],7.89,–
CCOc1cc(C)ccc1C1CCN(CCN2CCC(CNC(=O)c3ccc(-c4ccc(C(F)(F)F)cc4)cc3)CC2)CC1 [TCMDC-138805],96.77,–
c1ccc(-c2[nH]c3ccccc3c2CN2CCC(N3CCCCC3)CC2)nc1 [TCMDC-141636],54.53,–
CC(=O)Nc1ccc(S(=O)(=O)Nc2c(C)cc(Cc3cnc(N)nc3N)cc2C)cc1 [TCMDC-137632],-8.406,–
CCCCOC(=O)C1=C(C)NC2=C(C(=O)CCC2)C1c1ccc(OC)c(Br)c1 (stereo not drawn) [TCMDC-124210],-70.69,–
O=C(/C=C/c1ccc(Cl)c(Cl)c1)N1CCC2CC(N3CCC(c4c[nH]c5ccccc45)CC3)CCC2C1 (stereo not drawn) [TCMDC-139677],-29.29,–
CN1C(=O)C(=O)N(CCCCCON=C(N)N)C1=S [TCMDC-139249],12.53,–
Cc1ccc(C(=O)Nc2ccc(F)c(F)c2F)cc1S(=O)(=O)N1CCCCC1 [TCMDC-124324],19.7,–
Fc1cccc(Cl)c1-c1nc(NCCC(c2ccccc2)c2ccccc2)no1 [TCMDC-134175],-12.09,–
Oc1ccc2c(c1CNC1CCCCC1)CCCC2 [TCMDC-137501],23.3,–
Cc1cccc2[nH]cc(C3CCN(CC4CCC(NC(=O)/C=C/c5ccc(Cl)c(Cl)c5)CC4)CC3)c12 (stereo not drawn) [TCMDC-140137],108,–
Cc1cc(N[C@@H](Cc2ccccc2)C(=O)NCc2cccc(F)c2)nc(NCCc2cccs2)n1 [TCMDC-134812],147.6,–
Cc1[nH]c(C)c(-c2ccc(C(F)(F)F)cc2)c(=O)c1Br [TCMDC-137429],90.2,–
COC(=O)C1(NC(=O)c2ccc(-n3nc(C)c(-c4ccccc4)c3N)cc2)CCCC1 [TCMDC-134041],30.38,–
COc1ccc2nccc([C@@H](O)CN3CCC(NCc4nc5ccccc5[nH]4)CC3)c2c1 [TCMDC-140550],32.31,–
COc1ccc(CNC2CCN(C)CC2)cc1-c1ccc(S(=O)(=O)NCc2ccccc2)cc1 [TCMDC-132244],110.3,–
C=CCC1OC(=O)c2cc(OC)cc(OC)c21 (stereo not drawn) [TCMDC-138677],106,–
Clc1ccc(-c2nc3ccc(-c4ccc5nc(-c6ccc(Cl)cc6)[nH]c5c4)cc3[nH]2)cc1 [TCMDC-123460],1.652,–
COc1cc2c(c(OC)c1OC)C[C@H]1c3c(cc4c(c3-2)OCO4)CCN1C [TCMDC-138525],-52.76,–
COC(=O)c1cc(OC)c(OC)cc1NC(=O)NC12CC3CC(CC(C3)C1)C2 [TCMDC-124384],-44.27,–
Cc1cccc2[nH]c(-c3cccc(-c4ccc(NC(=O)COc5ccccc5C(N)=O)cc4)c3)nc12 [TCMDC-132131],84.32,–

# — publication PMC4552634, “A New Set of Chemical Starting Points with Plasmodium falciparum Transmission-Blocking Potential for Antimalarial Drug Discovery” (PLoS ONE, 2015)
